These results are taken from publication PMC7862700, “An all-to-all approach to the identification of sequence-specific readers for epigenetic DNA modifications on cytosine”.

What all share (experiment): DAPPL (digital affinity profiling via proximity ligation, sequencing); 10 mM Tris-HCl pH 7.5, 50 mM NaCl, 1 mM DTT, 4% glycerol, room temperature, 30 min; GST-TFs on glutathione beads, 16-mer random dsDNA library, 0.1% formaldehyde crosslink after washing; high values mean tight binding
The target of one assay is T1, FEV (Homo sapiens, UniProt Q99581 1-238).
T1 sequence: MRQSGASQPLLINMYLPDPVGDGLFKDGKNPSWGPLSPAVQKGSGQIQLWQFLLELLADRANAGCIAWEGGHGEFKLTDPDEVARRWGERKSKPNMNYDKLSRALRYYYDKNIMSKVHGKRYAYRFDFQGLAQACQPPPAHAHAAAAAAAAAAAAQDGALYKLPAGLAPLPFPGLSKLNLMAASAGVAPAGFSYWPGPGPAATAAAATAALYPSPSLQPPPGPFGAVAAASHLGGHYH
As to conditions: protein: recombinant; tags: N-terminal GST; dsDNA, one strand shown. Summed up:
(§1)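 Pools were built from human transcription factors expressed in yeast as GST fusions, captured on glutathione beads and DNA-barcoded, along with a tag-only sample. Incubation with 200 nmole of a 16-mer random double-stranded DNA library lasted 30 min at room temperature in Tris/NaCl/DTT/glycerol buffer, and was followed by washing, 0.1% formaldehyde crosslinking, proximity ligation, PCR amplification and Illumina NextSeq500 sequencing. Binding signal is the quotient of each hexamer's read frequency for a factor and its frequency for the tag-only sample.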

In a further assay the target is ETV5 (Homo sapiens, UniProt P41161 1-510). The conditions noted are these: protein: recombinant; tags: N-terminal GST; dsDNA, one strand shown. Summed up:
as §1

A further assay has as its target HSF1 (Homo sapiens, UniProt Q00613 1-529). As to conditions: protein: recombinant; tags: N-terminal GST; chain copies: 3; dsDNA, one strand shown. Summed up: as §1
A further assay has as its target T2, SPIC (Homo sapiens, UniProt Q8N5J4 1-248).
T2 sequence: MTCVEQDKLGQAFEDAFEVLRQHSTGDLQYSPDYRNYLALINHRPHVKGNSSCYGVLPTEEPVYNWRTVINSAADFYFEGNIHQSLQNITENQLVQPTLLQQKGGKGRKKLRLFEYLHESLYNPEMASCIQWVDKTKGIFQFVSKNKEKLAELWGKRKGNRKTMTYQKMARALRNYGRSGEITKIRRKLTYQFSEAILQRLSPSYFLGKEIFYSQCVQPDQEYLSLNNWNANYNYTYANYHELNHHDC
The conditions noted are these: protein: recombinant; tags: N-terminal GST; dsDNA, one strand shown. Summed up: as §1

Another assay has as its target ELF4 (Homo sapiens, UniProt Q99607 1-663). The conditions noted are these: protein: recombinant; tags: N-terminal GST; dsDNA, one strand shown. Summed up:
as §1

Another assay deals with T3, ELK4 (Homo sapiens, UniProt P28324-2 1-405).
T3 sequence: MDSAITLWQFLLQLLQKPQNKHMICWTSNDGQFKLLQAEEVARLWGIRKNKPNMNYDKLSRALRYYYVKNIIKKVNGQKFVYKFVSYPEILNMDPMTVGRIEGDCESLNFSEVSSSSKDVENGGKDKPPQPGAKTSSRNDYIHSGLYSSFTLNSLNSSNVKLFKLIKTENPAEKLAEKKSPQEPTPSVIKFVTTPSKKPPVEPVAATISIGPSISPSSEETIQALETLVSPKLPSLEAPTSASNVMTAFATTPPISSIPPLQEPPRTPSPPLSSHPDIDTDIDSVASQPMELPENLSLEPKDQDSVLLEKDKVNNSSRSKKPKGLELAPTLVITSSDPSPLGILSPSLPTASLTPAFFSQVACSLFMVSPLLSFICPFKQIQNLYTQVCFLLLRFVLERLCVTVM
The conditions noted are these: protein: recombinant; tags: N-terminal GST; dsDNA, one strand shown. Summed up: as §1

The target in another assay is T4, ETV2 (Homo sapiens, UniProt O00321 1-342).
T4 sequence: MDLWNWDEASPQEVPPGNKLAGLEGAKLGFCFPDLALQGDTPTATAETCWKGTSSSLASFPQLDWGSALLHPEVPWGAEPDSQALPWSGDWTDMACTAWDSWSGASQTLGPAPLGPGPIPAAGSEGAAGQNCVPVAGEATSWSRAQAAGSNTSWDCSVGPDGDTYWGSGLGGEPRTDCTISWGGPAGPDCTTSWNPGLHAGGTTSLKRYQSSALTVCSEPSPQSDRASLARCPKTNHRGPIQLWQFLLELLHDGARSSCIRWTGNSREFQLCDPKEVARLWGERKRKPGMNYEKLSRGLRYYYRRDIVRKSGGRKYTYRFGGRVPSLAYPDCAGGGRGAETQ
As to conditions: protein: recombinant; tags: N-terminal GST; dsDNA, one strand shown. Summed up:
as §1

In a further assay the target is T5, ELF3 (Homo sapiens, UniProt P78545 1-371).
T5 sequence: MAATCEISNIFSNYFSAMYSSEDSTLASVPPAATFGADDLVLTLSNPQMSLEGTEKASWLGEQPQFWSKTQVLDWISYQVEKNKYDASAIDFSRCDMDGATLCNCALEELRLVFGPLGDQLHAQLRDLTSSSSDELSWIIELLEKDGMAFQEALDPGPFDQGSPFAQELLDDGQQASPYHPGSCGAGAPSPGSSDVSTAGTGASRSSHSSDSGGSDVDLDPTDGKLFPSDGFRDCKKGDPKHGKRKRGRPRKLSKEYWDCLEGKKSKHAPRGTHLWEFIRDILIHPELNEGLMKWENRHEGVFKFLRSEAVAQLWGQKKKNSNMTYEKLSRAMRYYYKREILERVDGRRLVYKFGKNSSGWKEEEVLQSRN
As to conditions: protein: recombinant; tags: N-terminal GST; dsDNA, one strand shown. Summed up: as §1

For a further assay, the target named is CRX (Homo sapiens, UniProt O43186 1-299). As to conditions: protein: recombinant; tags: N-terminal GST; dsDNA, one strand shown. Summed up: as §1
Another assay deals with ETV1 (Homo sapiens, UniProt P50549 1-477). As to conditions: protein: recombinant; tags: N-terminal GST; dsDNA, one strand shown. Summed up:
as §1

A further assay concerns the target T6, ERF (Homo sapiens, UniProt P50548 1-548).
T6 sequence: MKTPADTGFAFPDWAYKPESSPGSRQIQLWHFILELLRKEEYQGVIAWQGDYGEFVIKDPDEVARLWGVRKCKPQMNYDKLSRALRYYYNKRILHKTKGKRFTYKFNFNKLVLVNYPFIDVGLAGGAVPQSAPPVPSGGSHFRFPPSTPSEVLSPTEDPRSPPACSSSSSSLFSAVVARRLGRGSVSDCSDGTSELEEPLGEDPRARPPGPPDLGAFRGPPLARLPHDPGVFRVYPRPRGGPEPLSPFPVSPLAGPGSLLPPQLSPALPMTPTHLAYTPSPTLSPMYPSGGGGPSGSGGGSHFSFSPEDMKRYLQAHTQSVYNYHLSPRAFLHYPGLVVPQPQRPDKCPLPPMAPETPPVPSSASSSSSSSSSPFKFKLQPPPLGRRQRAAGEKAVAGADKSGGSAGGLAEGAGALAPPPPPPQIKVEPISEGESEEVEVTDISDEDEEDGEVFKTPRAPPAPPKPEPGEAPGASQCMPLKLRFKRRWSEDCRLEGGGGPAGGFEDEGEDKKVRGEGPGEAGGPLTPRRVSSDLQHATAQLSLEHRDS
As to conditions: protein: recombinant; tags: N-terminal GST; dsDNA, one strand shown. Summed up: as §1

The next assay has as its target T7, ETV3L (Homo sapiens, UniProt Q6ZN32 1-361).
T7 sequence: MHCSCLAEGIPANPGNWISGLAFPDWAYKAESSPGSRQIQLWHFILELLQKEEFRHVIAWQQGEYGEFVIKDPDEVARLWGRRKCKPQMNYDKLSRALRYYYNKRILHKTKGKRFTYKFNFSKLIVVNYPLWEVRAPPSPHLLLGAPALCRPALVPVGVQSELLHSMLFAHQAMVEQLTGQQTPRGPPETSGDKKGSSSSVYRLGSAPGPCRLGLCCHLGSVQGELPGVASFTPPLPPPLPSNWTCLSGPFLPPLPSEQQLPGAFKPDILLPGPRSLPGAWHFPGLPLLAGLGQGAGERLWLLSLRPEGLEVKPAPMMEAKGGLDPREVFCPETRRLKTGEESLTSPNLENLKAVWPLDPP
The conditions noted are these: protein: recombinant; tags: N-terminal GST; dsDNA, one strand shown. Summed up:
as §1

The target in another assay is T8, ETS2 (Homo sapiens, UniProt P15036 1-469).
T8 sequence: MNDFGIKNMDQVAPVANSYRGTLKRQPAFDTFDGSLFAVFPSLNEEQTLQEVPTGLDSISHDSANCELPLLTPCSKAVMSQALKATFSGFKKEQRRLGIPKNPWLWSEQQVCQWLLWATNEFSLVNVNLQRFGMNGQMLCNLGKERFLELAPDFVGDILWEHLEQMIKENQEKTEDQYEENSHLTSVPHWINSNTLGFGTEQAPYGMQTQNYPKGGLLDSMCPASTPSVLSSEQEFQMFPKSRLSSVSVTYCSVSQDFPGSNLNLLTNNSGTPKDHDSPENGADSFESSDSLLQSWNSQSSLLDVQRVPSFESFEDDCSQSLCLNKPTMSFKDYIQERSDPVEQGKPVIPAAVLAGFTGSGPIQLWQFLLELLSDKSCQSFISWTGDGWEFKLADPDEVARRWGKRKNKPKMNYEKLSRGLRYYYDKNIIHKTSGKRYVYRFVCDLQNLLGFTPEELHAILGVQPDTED
As to conditions: protein: recombinant; tags: N-terminal GST; dsDNA, one strand shown. Summed up:
as §1

The target of the next assay is T9, SPDEF (Homo sapiens, UniProt O95238 1-335).
T9 sequence: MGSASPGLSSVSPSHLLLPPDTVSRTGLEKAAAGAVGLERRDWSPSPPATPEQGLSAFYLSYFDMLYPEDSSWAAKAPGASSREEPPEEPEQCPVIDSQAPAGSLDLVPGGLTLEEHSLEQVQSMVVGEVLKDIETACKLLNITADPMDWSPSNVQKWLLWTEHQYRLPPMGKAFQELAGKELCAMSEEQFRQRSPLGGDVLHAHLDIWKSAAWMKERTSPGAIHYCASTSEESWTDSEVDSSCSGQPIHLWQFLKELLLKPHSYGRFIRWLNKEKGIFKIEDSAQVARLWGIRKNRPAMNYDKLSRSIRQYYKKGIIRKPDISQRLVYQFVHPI
The conditions noted are these: protein: recombinant; tags: N-terminal GST; dsDNA, one strand shown. Summed up: as §1

For a further assay, the target named is T10, ETV7 (Homo sapiens, UniProt Q9Y603 1-341).
T10 sequence: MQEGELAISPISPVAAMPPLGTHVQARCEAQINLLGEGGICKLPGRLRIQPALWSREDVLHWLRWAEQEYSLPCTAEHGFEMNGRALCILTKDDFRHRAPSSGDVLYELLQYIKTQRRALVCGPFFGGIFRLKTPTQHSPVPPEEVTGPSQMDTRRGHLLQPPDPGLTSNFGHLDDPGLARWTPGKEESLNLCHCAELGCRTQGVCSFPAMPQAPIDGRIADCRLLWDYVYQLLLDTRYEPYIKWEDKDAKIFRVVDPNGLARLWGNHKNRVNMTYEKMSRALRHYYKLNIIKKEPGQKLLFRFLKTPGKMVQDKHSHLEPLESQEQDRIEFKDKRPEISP
The conditions noted are these: protein: recombinant; tags: N-terminal GST; dsDNA, one strand shown. Summed up:
as §1

Another assay has as its target T11, ELF5 (Homo sapiens, UniProt Q9UKW6-2 1-255).
T11 sequence: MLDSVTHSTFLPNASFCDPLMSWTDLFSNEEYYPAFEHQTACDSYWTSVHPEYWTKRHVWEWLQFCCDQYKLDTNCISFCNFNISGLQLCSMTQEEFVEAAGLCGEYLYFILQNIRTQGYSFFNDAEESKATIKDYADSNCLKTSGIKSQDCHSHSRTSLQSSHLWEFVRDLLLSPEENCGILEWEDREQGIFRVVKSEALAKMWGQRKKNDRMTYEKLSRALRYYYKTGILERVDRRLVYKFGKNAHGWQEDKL
The conditions noted are these: protein: recombinant; tags: N-terminal GST; dsDNA, one strand shown. Summed up:
as §1

Another assay addresses T12, ETV3 (Homo sapiens, UniProt P41162-2 1-143).
T12 sequence: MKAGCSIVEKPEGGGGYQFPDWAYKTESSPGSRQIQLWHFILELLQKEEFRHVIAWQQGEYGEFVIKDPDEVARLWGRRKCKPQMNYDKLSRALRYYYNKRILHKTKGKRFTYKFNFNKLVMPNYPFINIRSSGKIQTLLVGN
The conditions noted are these: protein: recombinant; tags: N-terminal GST; dsDNA, one strand shown. Summed up: as §1

A further assay has as its target ETV6 (Homo sapiens, UniProt P41212 1-452). The conditions noted are these: protein: recombinant; tags: N-terminal GST; dsDNA, one strand shown. Summed up: as §1

Chain of ETV6 (P41212 whole entry): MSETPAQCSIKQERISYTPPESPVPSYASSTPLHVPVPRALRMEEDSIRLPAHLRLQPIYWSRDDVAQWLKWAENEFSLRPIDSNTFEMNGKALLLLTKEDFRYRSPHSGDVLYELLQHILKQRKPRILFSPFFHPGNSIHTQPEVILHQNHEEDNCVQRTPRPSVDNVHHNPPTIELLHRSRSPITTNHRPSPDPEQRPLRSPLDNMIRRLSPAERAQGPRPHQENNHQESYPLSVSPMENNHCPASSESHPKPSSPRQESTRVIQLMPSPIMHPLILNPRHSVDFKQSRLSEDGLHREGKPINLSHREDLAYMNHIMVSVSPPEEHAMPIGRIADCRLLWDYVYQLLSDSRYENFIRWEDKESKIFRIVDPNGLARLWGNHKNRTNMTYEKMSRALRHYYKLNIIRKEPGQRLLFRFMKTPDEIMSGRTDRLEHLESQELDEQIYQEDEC
Chain of ETV5 (P41161 whole entry): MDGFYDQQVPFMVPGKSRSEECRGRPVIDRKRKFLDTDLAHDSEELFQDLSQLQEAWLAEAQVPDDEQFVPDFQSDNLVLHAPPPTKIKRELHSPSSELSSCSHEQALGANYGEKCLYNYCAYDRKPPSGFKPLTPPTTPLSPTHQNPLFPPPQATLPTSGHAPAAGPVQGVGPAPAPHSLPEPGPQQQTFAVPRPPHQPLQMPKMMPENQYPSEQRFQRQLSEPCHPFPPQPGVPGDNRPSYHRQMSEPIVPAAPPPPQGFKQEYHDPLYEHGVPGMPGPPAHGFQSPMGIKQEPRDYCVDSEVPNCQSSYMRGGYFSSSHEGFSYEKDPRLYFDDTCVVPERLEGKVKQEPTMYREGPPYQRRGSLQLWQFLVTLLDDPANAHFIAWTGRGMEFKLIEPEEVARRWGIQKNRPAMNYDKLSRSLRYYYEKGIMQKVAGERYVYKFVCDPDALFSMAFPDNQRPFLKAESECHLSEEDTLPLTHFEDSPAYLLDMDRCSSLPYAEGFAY
Chain of ETV1 (P50549 whole entry): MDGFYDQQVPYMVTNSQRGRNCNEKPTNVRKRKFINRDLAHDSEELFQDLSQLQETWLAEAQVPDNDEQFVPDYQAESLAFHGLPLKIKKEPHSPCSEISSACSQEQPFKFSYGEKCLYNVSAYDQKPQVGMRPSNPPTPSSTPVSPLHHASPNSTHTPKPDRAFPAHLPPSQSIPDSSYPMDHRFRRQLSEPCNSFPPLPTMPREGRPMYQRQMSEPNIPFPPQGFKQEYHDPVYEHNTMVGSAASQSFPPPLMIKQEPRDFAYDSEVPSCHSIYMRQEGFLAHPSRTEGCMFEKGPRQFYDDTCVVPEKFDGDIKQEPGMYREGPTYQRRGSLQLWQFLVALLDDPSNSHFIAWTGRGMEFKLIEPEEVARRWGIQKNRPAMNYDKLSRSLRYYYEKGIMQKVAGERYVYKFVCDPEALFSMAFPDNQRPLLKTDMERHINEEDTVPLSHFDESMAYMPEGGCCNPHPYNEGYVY
Chain of CRX (O43186 whole entry): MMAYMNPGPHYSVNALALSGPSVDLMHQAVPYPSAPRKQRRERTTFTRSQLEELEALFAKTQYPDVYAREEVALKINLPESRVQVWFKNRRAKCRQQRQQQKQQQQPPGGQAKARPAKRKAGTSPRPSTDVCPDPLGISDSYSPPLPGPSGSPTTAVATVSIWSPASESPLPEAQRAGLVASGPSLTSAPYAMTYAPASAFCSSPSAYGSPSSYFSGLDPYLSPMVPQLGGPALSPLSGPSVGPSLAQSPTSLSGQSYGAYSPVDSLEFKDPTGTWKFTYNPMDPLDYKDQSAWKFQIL
Chain of HSF1 (Q00613 whole entry): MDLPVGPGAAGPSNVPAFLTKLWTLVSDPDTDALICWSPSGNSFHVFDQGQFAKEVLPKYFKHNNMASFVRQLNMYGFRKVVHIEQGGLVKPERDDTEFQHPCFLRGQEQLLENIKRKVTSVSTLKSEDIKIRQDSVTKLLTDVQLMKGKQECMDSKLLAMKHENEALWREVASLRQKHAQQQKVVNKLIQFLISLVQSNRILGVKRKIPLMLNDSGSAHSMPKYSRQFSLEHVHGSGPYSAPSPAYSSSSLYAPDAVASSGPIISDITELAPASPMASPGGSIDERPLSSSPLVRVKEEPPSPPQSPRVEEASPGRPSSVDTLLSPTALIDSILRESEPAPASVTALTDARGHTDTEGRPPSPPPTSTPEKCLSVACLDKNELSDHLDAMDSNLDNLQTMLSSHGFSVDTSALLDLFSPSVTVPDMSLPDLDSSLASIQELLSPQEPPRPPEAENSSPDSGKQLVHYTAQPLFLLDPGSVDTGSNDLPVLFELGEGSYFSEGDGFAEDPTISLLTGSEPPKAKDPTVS
Chain of ELF4 (Q99607 whole entry): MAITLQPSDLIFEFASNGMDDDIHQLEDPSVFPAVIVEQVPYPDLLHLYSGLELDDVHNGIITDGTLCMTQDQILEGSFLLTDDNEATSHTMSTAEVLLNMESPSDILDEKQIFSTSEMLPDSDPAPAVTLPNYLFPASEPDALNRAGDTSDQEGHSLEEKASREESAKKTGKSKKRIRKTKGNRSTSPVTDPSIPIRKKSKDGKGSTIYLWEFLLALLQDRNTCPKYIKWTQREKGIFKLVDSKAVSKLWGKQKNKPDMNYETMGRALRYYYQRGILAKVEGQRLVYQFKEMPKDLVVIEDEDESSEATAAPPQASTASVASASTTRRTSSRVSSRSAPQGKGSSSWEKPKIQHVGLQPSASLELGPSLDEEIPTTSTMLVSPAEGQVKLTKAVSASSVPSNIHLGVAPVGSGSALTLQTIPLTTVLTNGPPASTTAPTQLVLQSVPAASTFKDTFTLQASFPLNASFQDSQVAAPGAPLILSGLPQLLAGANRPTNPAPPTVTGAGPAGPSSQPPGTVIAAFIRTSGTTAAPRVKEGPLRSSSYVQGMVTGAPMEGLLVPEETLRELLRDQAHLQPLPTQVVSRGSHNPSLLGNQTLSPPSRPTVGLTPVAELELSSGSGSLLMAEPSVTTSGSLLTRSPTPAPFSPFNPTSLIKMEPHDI

Take CCCGTA: the binding signal with FEV was 1.16 fold enrichment (6-mer frequency, TF over GST control); in the assay with ETV5, 1.25 fold enrichment (6-mer frequency, TF over GST control); in the assay with HSF1, 1.22 fold enrichment (6-mer frequency, TF over GST control); with SPIC, 1.31 fold enrichment (6-mer frequency, TF over GST control); with ELF4, 1.16 fold enrichment (6-mer frequency, TF over GST control); in the assay with ELK4, 1.21 fold enrichment (6-mer frequency, TF over GST control). For the same sequence, the binding signal was 1.3 fold enrichment (6-mer frequency, TF over GST control) with ETV2; 1.14 fold enrichment (6-mer frequency, TF over GST control) with ELF3; 1.17 fold enrichment (6-mer frequency, TF over GST control) with CRX; 1.16 fold enrichment (6-mer frequency, TF over GST control) in the assay with ETV1; 1.09 fold enrichment (6-mer frequency, TF over GST control) with ERF; 1.19 fold enrichment (6-mer frequency, TF over GST control) in the assay with ETV3L. Also, the binding signal with ETS2 is 1.2 fold enrichment (6-mer frequency, TF over GST control); with SPDEF it was 1.24 fold enrichment (6-mer frequency, TF over GST control); with ETV7, 1.12 fold enrichment (6-mer frequency, TF over GST control); in the assay with ELF5, 1.21 fold enrichment (6-mer frequency, TF over GST control); in the assay with ETV3 it was 1.21 fold enrichment (6-mer frequency, TF over GST control); in the assay with ETV6, 1.25 fold enrichment (6-mer frequency, TF over GST control).
